# Test results: the supplement of paper PMC10981050
# Values joined by “and” are separate entries in the source; they are usually repeats but may differ in a detail not shown here. Identical values can stand only once. Counter-ions that a name gives are not always drawn.
# How the values were obtained:
# Test in all cases: cell viability relative to vehicle control; higher = less cytotoxic
# Details in all cases: 10 µM
# [1] = tested on: K562
# In short: (§1)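 Each screen used CRISPR-edited mutant and wild-type clones from four leukaemia lines. Compounds were acoustically dispensed at a single 10 µM dose, and CellTiter-Glo luminescence was read after 48 h with the supernatant first removed. Viability was analysed in Genedata Screener and given as percent of the on-plate vehicle control.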
# [2] = tested on: MARIMO
# In short: as §1
# [3] = tested on: MOLM14
# In short: as §1
# [4] = tested on: OCI-AML2
# In short: as §1
Compound,cell viability ([1]; SRSF2 genotype: SRSF2 P95H/wt),cell viability ([1]; SRSF2 genotype: SRSF2 wt/wt),cell viability ([2]; SRSF2 genotype: SRSF2 P95H/wt),cell viability ([2]; SRSF2 genotype: SRSF2 wt/wt),cell viability ([3]; SRSF2 genotype: SRSF2 P95H/wt),cell viability ([3]; SRSF2 genotype: SRSF2 wt/wt),cell viability ([4]; SRSF2 genotype: P95H/wt),cell viability ([4]; SRSF2 genotype: wt/wt)
Cc1nnsc1C(=O)Nc1ccc(-n2nc(C(F)(F)F)cc2C(F)(F)F)cc1,78.2% and 82%,76.3%,86.6%,98.2%,107%,99.1%,76.6%,89.2%
Cc1ccc(C(C)C)cc2c(C)ccc1-2 [Guaiazulene],97.5% and 99%,110%,102%,101%,93.5%,105%,107%,93.4%
O=C(O)C=C(CC(=O)O)C(=O)O [cis-Aconitic acid],109% and 108%,101%,102%,113%,102%,103%,97.9%,106%
Cc1ccc(NC(=O)c2cccc(C(C)(C)C#N)c2)cc1Nc1ccc2ncn(C)c(=O)c2c1,12.9% and 33%,25.2%,44%,40.9%,44.9%,35.3%,42.7%,41.7%
CN1CCN(Cc2ccc(NC(=O)Cc3ccc(Oc4cc(NC(=O)C5CC5)ncn4)cc3)cc2C(F)(F)F)CC1,30.9% and 36.5%,23.8%,4.48%,2.16%,1.39%,0.45%,1%,5.81%
CC1(C)S[C@@H]2[C@H](NC(=O)[C@H](NC(=O)N3CCN(S(C)(=O)=O)C3=O)c3ccccc3)C(=O)N2[C@H]1C(=O)O [Mezlocillin Sodium],100% and 98.1%,102%,101%,112%,100%,101%,97.4%,112%
N=C1NC(=O)/C(=C/c2ccc(O)cc2)S1 [Mirin],93.7% and 96.5%,101%,86.4%,87.3%,76.5%,85.1%,64.9%,71%
NCCCC[C@@H]1NC(=O)[C@@H](Cc2ccc(O)cc2)NC(=O)[C@H](CC(=O)O)NC(=O)CNC(=O)[C@H](CCCN=C(N)N)NC1=O [Cyclo(RGDyK)],93.8% and 88.5%,89.8%,92.8%,96.9%,91.3%,90.9%,94.8%,93.9%
NC(=O)c1noc([C@H](CCCC2CCCCC2)CC(=O)NO)n1,92.1% and 88.7%,83.8%,61.7%,68.3%,76.3%,80.6%,15.1%,40.7%
CN1CCN(c2c(F)cc3c(=O)c(C(=O)O)cn4c3c2OCN4C)CC1 [Marbofloxacin],100% and 108%,105%,102%,109%,103%,100%,104%,110%
S=c1[nH]cnc2nc[nH]c12 [Mercaptopurine (6-MP)],58.5% and 51.3%,34.1%,82.1%,85.9%,74.4%,63.6%,83.2%,90%
CC(C)c1cc2c(cc1S(=O)(=O)O)[C@@]1(C)CCC[C@@](C)(C(=O)O)[C@@H]1CC2 [Ecabet sodium],95.2% and 96.4%,105%,96.6%,101%,97%,99.7%,105%,91.8%
COC(=O)[C@@H]1CC2=CC(=O)CC[C@]2(C)[C@@]23O[C@@H]2C[C@@]2(C)[C@@H](CC[C@@]24CCC(=O)O4)[C@H]13 [Eplerenone],98.4% and 103%,103%,98%,103%,107%,95.6%,100%,101%
CNCCCC12CCC(c3ccccc31)c1ccccc12 [Maprotiline hydrochloride],76.7% and 74.8%,71.2%,65.2%,71.2%,64.4%,83.2%,51.1%,56.8%
CCc1ccc(/C=C2/SC(=S)NC2=O)cc1,106% and 101%,102%,100%,108%,105%,104%,91%,91.2%
CCc1cccc(CC)c1NC(=O)N1Cc2[nH]nc(NC(=O)c3ccc(N4CCN(C)CC4)cc3)c2C1,29.9% and 41.4%,25.5%,69.2%,70.3%,19.8%,13.4%,12.8%,23.3%
O=C(O)CNC(=O)c1ccccc1 [Hippuric acid],103% and 104%,106%,101%,112%,98.4%,107%,103%,101%
C[C@@H](O)[C@H]1C(=O)N2C(C(=O)O)=C(S[C@@H]3CN[C@H](CNS(N)(=O)=O)C3)[C@H](C)[C@H]12 [Doripenem Hydrate],95.8% and 101%,94.1%,94.6%,101%,103%,97.5%,96.4%,99%
O=Cc1ccc(O[C@@H]2O[C@H](CO)[C@@H](O)[C@@H](O)[C@H]2O)cc1 [Helicide],99% and 102%,103%,96%,99.9%,97.8%,104%,99.8%,96.5%
COc1ccc(C(=O)O)cc1O [Isovanillic acid],97.7% and 89.4%,95.3%,85.2%,97.5%,87.1%,90.6%,82.2%,86.7%

Compound,cell viability ([1]; SRSF2 genotype: SRSF2 P95H/wt),cell viability ([1]; SRSF2 genotype: SRSF2 wt/wt),cell viability ([2]; SRSF2 genotype: SRSF2 P95H/wt),cell viability ([2]; SRSF2 genotype: SRSF2 wt/wt),cell viability ([3]; SRSF2 genotype: SRSF2 P95H/wt),cell viability ([3]; SRSF2 genotype: SRSF2 wt/wt),cell viability ([4]; SRSF2 genotype: P95H/wt),cell viability ([4]; SRSF2 genotype: wt/wt)
COc1ccc(-c2cc(=O)c3c(O)cc(O)cc3o2)cc1 [Acacetin],106%,99.1%,102%,115%,107%,107%,88.7%,102%
CC1(C)CCC[C@](C)([C@H]2CC[C@]3(C)[C@@H]2[C@H](O)C[C@@H]2[C@@]4(C)CC[C@H](O)C(C)(C)[C@@H]4[C@@H](O)C[C@]23C)O1 [Panaxatriol],105% and 99.1%,97.5%,103%,105%,98.6%,103%,102%,109%
COc1cccc2c1C(=O)c1c(O)c3c(c(O)c1C2=O)CC(O)(C(=O)CO)CC3OC1CC(N)C(O)C(C)O1 (configuration not stated) [Doxorubicin (Adriamycin) HCl],4.96% and 11.8%,6.38%,5.57%,2.71%,1%,0.45%,2.05%,12.5%
CC1(C)O[C@@H]2[C@@H](CO[C@@]3(COS(N)(=O)=O)OC(C)(C)O[C@@H]23)O1 [Topiramate],99.1% and 107%,99.3%,104%,106%,107%,105%,104%,113%
C[S+](CC[C@H](N)C(=O)[O-])C[C@H]1O[C@@H](n2cnc3c(N)ncnc32)[C@H](O)[C@@H]1O (some centres not stated) [Ademetionine disulfate tosylate],105% and 97.3%,103%,102%,110%,112%,115%,117%,110%
CC(C)c1cccc(O)c(=O)c1,87.6% and 88.1%,83.2%,79.5%,70.3%,93.5%,96.4%,59.6%,59.8%
NC(=O)C1CCCc2c1[nH]c1ccc(Cl)cc21 (configuration not stated),97% and 96%,105%,89%,102%,96%,99.6%,91.2%,92.2%
O=C(Nc1cccc(C(F)(F)F)c1)Nc1cc(S(=O)(=O)NC2CC2)ccc1-c1ccsc1,82.6% and 92.4%,80.2%,94.2%,104%,92%,94.4%,86.6%,95%
NC(=O)c1cc(F)cc2c1C(=O)N(C1CCN(C3CCC(F)(F)CC3)CC1)C2,97.3% and 103%,95.7%,96.4%,106%,82.6%,97.3%,87.5%,96.1%
COc1cc2c(c(O)c1OC)-c1c(cc(OC)c(OC)c1OC)C[C@@H](C)[C@@H](C)C2 [Schisanhenol],96.7% and 100%,97.1%,100%,107%,90.3%,96.8%,91.7%,102%
O=c1ccc2ccc(O)cc2[nH]1 [7-Hydroxycarbostyril],95.8% and 92.9%,101%,95.4%,101%,95%,101%,91.2%,107%
COc1cc(/C=C/C(=O)N2CCN(CC(=O)N3CCCC3)CC2)cc(OC)c1OC [Cinepazide maleate],102% and 105%,99.2%,99.5%,106%,106%,105%,106%,108%
CNC(=O)[C@H](Cc1ccccc1)NC(=O)[C@H](CC(C)C)[C@H](CSc1cccs1)C(=O)NO [Batimastat (BB-94)],91.3% and 94.3%,75%,79%,96.8%,89.4%,98.5%,115%,114%
CC(C)(C)C(=O)Oc1ccc(S(=O)(=O)Nc2ccccc2C(=O)NCC(=O)O)cc1 [Sivelestat sodium tetrahydrate],101% and 94.9%,102%,96.7%,102%,106%,100%,96.5%,99.2%
CCCCCCNC(=O)n1cc(F)c(=O)[nH]c1=O [Carmofur],96% and 94.6%,82%,74.1%,81%,42.2%,27.3%,57.9%,58.3%
CCCC(=O)OCOC(=O)C1=C(C)NC(C)=C(C(=O)OC)C1c1cccc(Cl)c1Cl (configuration not stated) [Clevidipine Butyrate],102% and 105%,104%,100%,107%,104%,109%,107%,108%
C[C@H](NC(=O)CCc1nc2ccccc2c(=O)[nH]1)c1ccccc1,103%,108%,106%,100%,105%,100%,105%,121%
O=C1c2c(O)cccc2C([C@@H]2O[C@H](CO)[C@@H](O)[C@H](O)[C@H]2O)c2cc(CO)cc(O)c21 (some centres not stated) [Aloin (Barbaloin)],105% and 104%,98.5%,105%,102%,109%,104%,98.1%,102%
C[N+]1(C)CCC(=C(c2ccccc2)c2ccccc2)CC1 [Diphemanil Methylsulfate],92.5% and 98%,96.6%,101%,106%,99%,98.6%,99.8%,101%
